# JNK3 blocker – JNK3 kinase activity inhibitors, primary screen, biochemical, human, purified enzyme | HTS | inhibition, % at 8 µM | 60,000 compounds, 0.61% hits; in the data active means inhibition above about 17%;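 further: 0% = DMSO and 100% = reference inhibitor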
# NFkB transloc inh – inhibitors of IL-1B driven NFkB p65 nuclear import, primary screen, imaging, HUVEC, IL-1B stimulus, high-content imaging; HUVEC IL-1B NFkB p65 nuclear translocation imaging; inhibition, % at 2 µM; 94,000 compounds, 0.43% hits; AID 796, 2007;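 active means inhibition above about 30% together with a positive call from visual inspection of the well image, limit read from the data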;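 further: nuclear over cytoplasmic p65 intensity ratio measured by imaging; 0% = IL-1B stimulated DMSO wells and 100% = unstimulated DMSO wells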
# Pyk2 oligo antag – antagonists of Pyk2 self-association, primary screen, Q293 cells, FERM NanoBiT luminescence, HTS; Protein-tyrosine kinase 2-beta (Homo sapiens), Q14289; hits give low values; z-score (the deposit names both 25 µM and 10 µM); 99,000 compounds, 0.83% hits;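 active means Z-score of -3 or lower, scaled per plate to the spread of control and sample wells; inactive means z-score above -3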;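 further: negative z-score means lost luminescence so less FERM oligomerization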
# Target sequence (Q14289 whole entry, looked up): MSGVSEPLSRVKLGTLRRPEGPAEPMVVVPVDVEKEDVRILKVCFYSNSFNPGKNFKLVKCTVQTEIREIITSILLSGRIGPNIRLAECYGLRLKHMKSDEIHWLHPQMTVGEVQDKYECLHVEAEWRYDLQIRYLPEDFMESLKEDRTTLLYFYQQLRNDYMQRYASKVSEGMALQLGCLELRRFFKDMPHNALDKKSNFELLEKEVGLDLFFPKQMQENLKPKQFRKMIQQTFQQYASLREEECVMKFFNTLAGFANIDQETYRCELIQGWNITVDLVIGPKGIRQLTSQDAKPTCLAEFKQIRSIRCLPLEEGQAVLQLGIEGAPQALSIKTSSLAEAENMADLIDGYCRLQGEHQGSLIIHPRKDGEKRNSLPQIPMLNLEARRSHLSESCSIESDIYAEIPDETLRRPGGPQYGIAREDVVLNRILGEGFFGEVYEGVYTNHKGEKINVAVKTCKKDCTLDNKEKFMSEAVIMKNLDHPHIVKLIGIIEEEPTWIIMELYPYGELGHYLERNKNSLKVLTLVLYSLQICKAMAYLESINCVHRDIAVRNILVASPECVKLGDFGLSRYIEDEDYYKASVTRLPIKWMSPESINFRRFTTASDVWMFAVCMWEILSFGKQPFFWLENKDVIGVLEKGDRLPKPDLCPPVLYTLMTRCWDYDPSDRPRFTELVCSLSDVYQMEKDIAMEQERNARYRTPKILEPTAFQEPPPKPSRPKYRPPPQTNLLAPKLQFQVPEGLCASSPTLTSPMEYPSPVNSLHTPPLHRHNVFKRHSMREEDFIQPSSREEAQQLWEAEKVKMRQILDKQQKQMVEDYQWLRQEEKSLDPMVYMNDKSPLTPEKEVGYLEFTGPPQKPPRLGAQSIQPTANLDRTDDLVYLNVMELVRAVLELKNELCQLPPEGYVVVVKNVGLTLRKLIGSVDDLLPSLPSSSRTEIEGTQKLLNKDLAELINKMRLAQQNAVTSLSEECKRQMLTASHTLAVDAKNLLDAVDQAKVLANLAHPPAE
# FAK blocker – FAK kinase inhibitors, primary screen, biochemical; Focal adhesion kinase 1 (Homo sapiens), Q05397; biochemical FAK kinase activity assay; inhibition, %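 (tested at 7 µM)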; 97,000 compounds, 0.84% hits; AID 727, 2007; in the data active means inhibition above about 19%;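 further: 0% = DMSO and 100% = reference compound high control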
# IL1B NFkB pot – enhancers of NFkB p65 translocation in HUVEC – imaging, IL-1B stimulus, high-content imaging, primary screen; HUVEC IL-1B NFkB p65 nuclear translocation imaging; activation, % at 2 µM; 94,000 compounds, 0.3% hits; AID 819, 2007;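 active means activation above 40%, about the mean plus 3 SD, also judged a hit on visual image review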;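 further: percent activation is computed from the nuclear over cytoplasmic p65 intensity ratio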
# IL1B cytotox – cytotoxicity in IL-1B stimulated HUVEC, primary screen, cytotoxicity control for IL-1B NFkB translocation project, imaging, Hoechst nuclear count, IL-1B stimulus | HUVEC cell count loss | cell count reduction, % at 2 µM | 94,000 compounds, 0.41% hits | AID 845, 2007;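 active means cell count reduction more than 3 SD above the screen-wide mean, cut at about 70% in these data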;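 further: normalized per plate to untreated control cells as the no-loss baseline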
# Active calls of the source: *; ? = inconclusive; nt = no result shown. Sampled rows, rich in hits. Any-hit rate of the full collection: about 2.4%.
SMILES,JNK3 blocker,NFkB transloc inh,Pyk2 oligo antag,FAK blocker,IL1B NFkB pot,IL1B cytotox
COc1ccc(CN(C(=O)CSc2nnc(-c3c[nH]c4ccccc34)o2)c2ccc(F)cc2)cc1OC,nt,-46,-4.2*,1,?,-42
O=c1[nH]c2ccccc2nc1N1CCOCC1,nt,2,-1.1,2,-1,-1
CC(=O)/C=C(\C)NCCNc1c(F)c(F)c(CO)c(F)c1F,2,nt,-0.09,nt,nt,nt
N#C/C(=C/c1ccc(N2CCCCCC2)o1)c1ccc(F)cc1,2,44*,0.41,-2,-44,22
CC(=Nc1cccc(O)c1)c1sc2ccccc2c1O,-1,53*,-0.27,3,-53,-41
O=[N+]([O-])c1cccnc1N1CCC(c2cc(-c3cccc(C(F)(F)F)c3)n[nH]2)CC1,nt,8,-3.4*,-2,-8,-4
Cc1ccc(OC(C)c2nnc(N)s2)cc1Cl (centres undefined),0,97*,0.34,0,-97,92*
c1coc(CNc2ncnc3nc[nH]c23)c1,-4,nt,nt,nt,nt,nt
Brc1cccc(-c2nc(-c3ccncc3)no2)c1,-7,nt,1.2,nt,nt,nt
O=C(NCC1CCCO1)NC1CCCCC1 (centres undefined),nt,20,0.68,2,-20,94*
Cc1cccc(C(OC(=O)c2ccco2)C(=O)NCc2ccccc2)n1 (centres undefined),-1,-27,0.07,-5,27,-57
COc1ccc2[nH]c3nc(SCC(=O)NNC(=O)c4ccc(OC)c(OC)c4)nnc3c2c1,nt,8,-0.18,0,-8,-10
CCCc1cc(=O)n2c(nc3ccccc32)[nH]1,28*,-15,-1.1,2,15,-24
O=C/C(=C\Nc1ccc(Cl)cn1)c1nc2ccccc2o1,nt,4,-1.1,1,-4,-9
COC(=O)CSc1nnc(-c2ccc(S(=O)(=O)NCc3cccs3)cc2)o1,-3,-45,1,-1,45*,-20
Clc1ccc(OCCCn2cncn2)cc1Cl,-4,-2,-0.85,-3,2,6
Cc1cccc(NC(=S)NC(=O)c2cc(-c3ccccc3)nc3ccccc23)c1,nt,-10,0.58,-5,10,-69
Cn1c(=O)cc(OCCCC(=O)NCc2ccccn2)c2ccccc21,4,-7,1.1,5,7,-8
Cc1ccc(-c2nc3ccc(C(=O)O)cc3nc2-c2ccc(C)cc2)cc1,nt,-12,-3.3*,2,12,-3
CCOC(=O)c1cccc(Nc2nc(-c3cccnc3)nc3ccccc23)c1,nt,-7,-3.6*,17,7,-52
Cc1ccc(NC(C)c2cc(Cl)ccc2O)cc1 (centres undefined),nt,8,-1.4,-1,-8,-103
CCc1nc2scc(-c3cccs3)c2c(=O)o1,nt,45*,-0.47,-1,-45,8
Cc1ccc(Nc2cc(C)nn2-c2nc(C)cc(=O)[nH]2)cc1,5,78*,-1.9,6,-78,14
Nc1cc(N)cc(-c2nc3ccccc3o2)c1,-10,nt,nt,nt,nt,nt
Cc1ccccc1NS(=O)(=O)c1cc(C(=O)Nc2cccc(N(C)S(C)(=O)=O)c2)ccc1C,nt,3,-3*,2,-3,-10
SMILES,JNK3 blocker,NFkB transloc inh,Pyk2 oligo antag,FAK blocker,IL1B NFkB pot,IL1B cytotox
Cc1ccc(-n2nc(C)cc2NC(=O)c2ccc(C)s2)cc1,nt,-2,-0.78,0,2,1
Cc1cc(C)cc(N=c2c([N+](=O)[O-])nn(-c3cccc(Cl)c3)n2O)c1,nt,-26,-0.62,2,26,-124
Cc1ccc(C2CC(C(F)(F)F)n3nc(C(=O)NCc4c(C)nn(C)c4C)c(Cl)c3N2)cc1 (centres undefined),-2,-20,-3.5*,-1,20,-15
O=C(O)CCSc1ccc2ccccc2n1,28*,-12,1.9,-21,12,-4
O=C(CC1C(=O)NCCN1C(=O)c1ccc(F)cc1)OCc1ccccc1 (centres undefined),4,-13,-0.53,1,13,92*
O=C(CSc1ncn[nH]1)OCN1C(=O)c2ccccc2C1=O,-5,-2,0.58,-3,2,25
COCCn1nnnc1C(C(C)C)N1CCN(C(=O)c2ccco2)CC1 (centres undefined),-4,29,0.62,-3,-29,88*
CCOc1ccc(NC(=O)c2oc3ccccc3c2NC(=O)C2CC2)cc1,2,nt,nt,nt,nt,nt
O=C(Nc1ccc(Cl)c(Cl)c1)N1CC=CCC1,6,nt,1.5,nt,nt,nt
Cc1cc(C)cc(OCC(=O)Nc2cccc(-c3nnc(-c4ccco4)o3)c2)c1,2,2,-3.9*,1,-2,-10
COc1ccccc1C1C(C(C)=O)=C(C)N=c2s/c(=C\c3cc(OC)c(OC)c(OC)c3)c(=O)n21 (centres undefined),nt,98*,-2.2,-6,-98,84*
O=C(CSc1nnc(-c2cccs2)n1-c1cccc(Cl)c1)c1cccc2c1OCCO2,nt,4,-3.1*,-3,-4,8
COCCn1c(SCC(=O)c2ccc(Cl)cc2)nnc1C(C)C,9,-5,-0.62,2,5,32
O=C(Cc1ccccc1)NNC(=O)c1cccs1,nt,-13,-0.61,-9,13,10
O=C(Nc1ccccc1)C1CCN(c2nccs2)CC1,-9,0,0.27,7,0,-26
CC(NS(=O)(=O)c1ccccc1)C(=O)Nc1nccs1 (centres undefined),1,-44,1,4,44*,-11
CCSc1nc(C)c(CC)c(C)c1C(N)=O,3,34*,0,0,-34,-1
CCOC(=O)N1CCN(c2nc(C)c3c(n2)CC(C)CC3=O)CC1 (centres undefined),4,-40,0.46,11,40*,-4
O=C(NC1CCN(Cc2ccccc2)CC1)C1CCCN(S(=O)(=O)c2cccc3nonc23)C1 (centres undefined),nt,46*,0.71,0,-46,-21
CC(C)Cn1c(CN(C)Cc2ccccc2)nc2c1c(=O)n(C)c(=O)n2C,1,10,nt,4,-10,0
CCCc1cc(=O)n2c([nH]c3ccccc32)c1C#N,nt,36*,0.86,-2,-36,-17
O=C(O)/C=C/C(=O)Nc1ccccc1-c1ccccc1,nt,-9,-0.05,3,9,15
COc1cccc2c(=O)c(SC(F)(F)C(F)C(F)(F)F)c(C)[nH]c12 (centres undefined),2,-22,-0.51,0,22,-6
O=C(Cn1cnc2ccccc2c1=O)Nc1ccc(-c2nnc3n2CCCCC3)cc1,30*,-6,-1.1,-5,6,-33
COc1ccc(C(=O)c2sc(Nc3ccccc3)c(C(=O)Nc3ccc(OC)c(OC)c3)c2N)cc1,nt,2,-0.69,0,-2,-5
CCC1(CC)C(=O)C(C)(C)C(=O)OC1c1cccs1 (centres undefined),3,-11,-0.15,2,11,-50

# Screening data (PubChem)
